Assays:
Conditions in all cases: concentration: 1 μM, replicates: in singlicate; n = 1
CSK = test system: CSK
CSNK1A1L = test system: CSNK1A1L
CSNK1A1 = test system: CSNK1A1
CSNK1D = test system: CSNK1D
CSNK1E = test system: CSNK1E
CSNK1G1 = test system: CSNK1G1
CSNK1G2 = test system: CSNK1G2
CSNK1G3 = test system: CSNK1G3
CSNK2A1 = test system: CSNK2A1
CSNK2A2 = test system: CSNK2A2
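Note: KINOMEscan kinase panel screen.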

| SMILES | %Inh (CSK) [%] | %Inh (CSNK1A1L) [%] | %Inh (CSNK1A1) [%] | %Inh (CSNK1D) [%] | %Inh (CSNK1E) [%] | %Inh (CSNK1G1) [%] | %Inh (CSNK1G2) [%] | %Inh (CSNK1G3) [%] | %Inh (CSNK2A1) [%] | %Inh (CSNK2A2) [%] |
| --- | --- | --- | --- | --- | --- | --- | --- | --- | --- | --- |
| COC(=O)c1cccc(NC(=O)NC2CCN(c3ccnc(Nc4ccc(OC)cc4)n3)C2)c1 (centres unmarked) [GSK1379746] | 0 | 0 | 0 | 21 | 35 | 0 | 0 | 26 | 0 | 0 |
| Cc1c(Cn2c3ccccc3n3c(=O)cc(N4CCOCC4)nc23)cccc1C(F)(F)F [GSK2306394] | 0 | 0 | 19 | 10 | 12 | 9 | 43 | 17 | 6 | 14 |
| COc1ccc(-c2coc3ccc(-c4nnc(C)o4)cc23)cc1 | 0 | 0 | 0 | 0 | 0 | 4 | 1 | 0 | 0 | 15 |
| CCn1c(-c2c(N)noc2C)nc2cnccc21 [SB-737856] | 0 | 18 | 0 | 13 | 11 | 8 | 0 | 9 | 0 | 0 |
| Fc1ccc(-c2nc[nH]c2-c2ccncc2)cc1 [SB-217360] | 6 | 24 | 93.3 | 91.9 | 97.7 | 5 | 0 | 5 | 0 | 0 |
| O=C1NC(=O)C(c2ccc(Cl)cc2)=C1Nc1ccc(O)cc1 [SB-340867] | 0 | 2 | 0 | 0 | 0 | 0 | 0 | 32 | 0 | 0 |
| COc1cccc(C2=C(Nc3cc(Cl)c(O)c(Cl)c3)C(=O)NC2=O)c1 [SB-390767] | 0 | 5 | 0 | 13 | 24 | 100 | 0 | 25 | 0 | 0 |
| Fc1ccc(-c2nc3n(c2-c2ccncc2)CCS3)cc1 [GI98581] | 0 | 30 | 84 | 95.3 | 98.2 | 14 | 17 | 32 | 10 | 6 |
| Cn1cncc1-c1cc2c(Nc3ccc(OCc4ccccc4)cc3)ncnc2cn1 [GW281179] | 4 | 4 | 0 | 19 | 24 | 9 | 0 | 24 | 0 | 9 |
| COc1nccc(-c2c(-c3ccc(F)cc3)ncn2CCCN2CCOCC2)n1 [SB-282852] | 0 | 45 | 44 | 31 | 29 | 0 | 0 | 53 | 0 | 9 |
| CC[C@@H]1CO[C@H](C(=O)Nc2ccccc2)CN1c1cc(-c2ccc3c(N)n[nH]c3c2)nc(NC)n1 [GSK2376236] | 0 | 4 | 0 | 39 | 42 | 7 | 31 | 39 | 12 | 10 |
| COC(=O)C(NC(=O)NC1CCN(c2ccnc(Nc3ccc(F)cc3)n2)C1)c1ccccc1 (centres unmarked) [GSK1379712] | 0 | 3 | 0 | 92 | 19 | 5 | 1 | 25 | 3 | 0 |
| O=c1cc(N2CCOCC2)nc2n(Cc3ccccc3F)ccn12 [GSK2297428] | 0 | 0 | 28 | 25 | 33 | 9 | 0 | 28 | 0 | 0 |
| COC(=O)C(Cc1ccccc1)NC(=O)NC1CCN(c2ccnc(Nc3ccc(F)cc3)n2)C1 (centres unmarked) [GSK1379714] | 0 | 2 | 5 | 7 | 7 | 0 | 13 | 11 | 0 | 14 |
| COc1ccc(CSc2nnc(-c3ccc4nccn4c3)o2)cc1C(F)(F)F | 0 | 0 | 18 | 0 | 0 | 15 | 0 | 0 | 0 | 21 |
| Cc1ccc(NC(=O)Nc2ccccc2)cc1-c1ccc(C(=O)Nc2ccncc2)cc1 [GSK1398471] | 2 | 0 | 0 | 13 | 24 | 11 | 13 | 29 | 6 | 7 |
| COc1ccc(Nc2nccc(N3CCC(NC(=O)C(C)c4ccc(Cl)cc4)CC3)n2)cc1 (centres unmarked) [GSK1379812] | 0 | 0 | 0 | 18 | 35 | 7 | 0 | 19 | 0 | 21 |
